# KCNQ2 enhance = potentiators of rat KCNQ2 potassium channel; Potassium voltage-gated channel subfamily KQT member 2 (Rattus norvegicus), O88943; CHO-K1 KCNQ2, FluxOR thallium flux fluorescence; active compounds read high; B-score at 10 µM; hit rate 0.54% among 310,000; AID 2239, 2010;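 active = fluorescence ratio B-score at least 3 SD of library B-scores, with initial fluorescence B-score within 3 of them, cut at about 5.3 in these data; same plate scores as AID 2156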;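 note: B-score of peak minus minimum over baseline fluorescence ratio after K+ and Tl+ stimulus; positive B-score means potentiation of KCNQ2 with more thallium influx and brighter signal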
# Target sequence (O88943 whole entry, looked up): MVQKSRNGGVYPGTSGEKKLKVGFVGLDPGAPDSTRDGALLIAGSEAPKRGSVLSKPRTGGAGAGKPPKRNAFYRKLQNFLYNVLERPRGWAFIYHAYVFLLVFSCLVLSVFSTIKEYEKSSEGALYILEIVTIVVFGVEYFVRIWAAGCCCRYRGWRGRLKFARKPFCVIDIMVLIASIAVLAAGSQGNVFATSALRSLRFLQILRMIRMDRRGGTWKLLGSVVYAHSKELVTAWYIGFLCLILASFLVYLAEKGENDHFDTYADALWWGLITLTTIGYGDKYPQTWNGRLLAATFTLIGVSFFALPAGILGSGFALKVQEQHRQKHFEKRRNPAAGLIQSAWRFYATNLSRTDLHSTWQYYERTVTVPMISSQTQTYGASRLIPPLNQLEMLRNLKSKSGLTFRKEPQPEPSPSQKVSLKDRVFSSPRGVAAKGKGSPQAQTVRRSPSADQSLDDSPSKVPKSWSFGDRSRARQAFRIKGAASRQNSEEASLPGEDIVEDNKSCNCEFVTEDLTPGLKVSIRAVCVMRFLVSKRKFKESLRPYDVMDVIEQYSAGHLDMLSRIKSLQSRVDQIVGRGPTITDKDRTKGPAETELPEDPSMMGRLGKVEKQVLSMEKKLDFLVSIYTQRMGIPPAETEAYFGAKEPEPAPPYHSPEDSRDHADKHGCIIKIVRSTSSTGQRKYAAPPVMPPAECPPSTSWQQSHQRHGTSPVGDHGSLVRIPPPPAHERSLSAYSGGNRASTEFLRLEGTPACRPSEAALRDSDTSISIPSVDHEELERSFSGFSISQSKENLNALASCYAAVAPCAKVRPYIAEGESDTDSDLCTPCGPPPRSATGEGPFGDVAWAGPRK
# KCNQ2 inh = rat KCNQ2 potassium channel inhibitors, primary screen, cell-based, CHO-K1, FluxOR thallium flux, B-score. AID 2156, 2009. B-score at 10 µM. 20 min; active compounds read low. Potassium voltage-gated channel subfamily KQT member 2 (Rattus norvegicus), O88943. hit rate 1.1% among 310,000;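 active = fluorescence ratio B-score at most minus 3 library SDs, with starting brightness B-score within 2 library SDs, cut at about -5.5 in these data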
# KCNQ2 block conf = rat KCNQ2 potassium channel inhibitors, confirmation, cell-based, thallium flux | shares compounds with KCNQ2 inh | KCNQ2-expressing cells, inhibition; active compounds read low | activity change, negative = inhibition, % at 10 µM | hit rate 57% among 1,000 | AID 493025, 2011;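 note: 0% = vehicle wells and values are ratio percent relative to vehicle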
# KCNQ1 spec = human KCNQ1 channel inhibition, counter-screen for KCNQ2 inhibitor project, cell-based, FluxOR thallium flux | activity change, negative = inhibition, % at 10 µM | hit rate 15% among 1,000 | shares compounds with KCNQ2 inh | KCNQ1-expressing cells, FluxOR thallium flux fluorescence; active compounds read low;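 active = activity change at least 3 SD of negative controls below their mean in both duplicate wells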;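 note: CHO cells stably transfected with KCNQ1 and depolarized by potassium stimulus; peak minus minimum fluorescence over baseline after thallium addition; 0% = vehicle negative control and -100% = blank without thallium stimulus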
# CHO Tl ctr = thallium flux change in parental CHO cells, counter-screen for KCNQ2 inhibitor project. activity change, % at 10 µM. active compounds read low. shares compounds with KCNQ2 inh. hit rate 14% among 1,000. AID 493029, 2011;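 note: 0% = vehicle negative controls with stimulus buffer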
# KCNQ2 patch conf = rat KCNQ2 channel inhibitors, confirmation, cell-based, automated patch clamp, single concentration; shares compounds with KCNQ2 inh; KCNQ2-expressing cells, automated patch clamp current; calls only at 10 µM; hit rate 49% among 550
# The depositor's hits bear a star; i = inactive; . = no result given; + = active, no number. Hits are enriched below; roughly 1.6% of the tested compounds scored in any of these assays. Unless noted, the rule behind the calls is not given here.
SMILES,KCNQ2 enhance,KCNQ2 inh,others
CC(C)CCNC(=O)C(CC(C)C)N(Cc1ccc2c(c1)OCO2)C(=O)c1snc(C(N)=O)c1N (stereo not drawn),.,i,
Cc1ccccc1OCC(O)CN1C(=O)c2ccccc2C1=O (stereo not drawn),.,i,
COc1ccccc1NC(=O)C(C)OC(=O)C1CCC(C(C)(C)C)CC1 (stereo not drawn),-8.42,-8.42*,KCNQ2 block conf=-31.0%*;KCNQ1 spec=i;CHO Tl ctr=i;KCNQ2 patch conf=i
C/C=C/c1ccc(OCCOc2cc(C=O)ccc2OC)c(OC)c1,0.03,i,
Cc1ccc2nc(-c3ccccc3)cc(C(=O)NCC3CCCO3)c2c1 (stereo not drawn),.,i,
Cc1ccccc1N1CCN(C2CCCN(C(=O)CCn3cnnn3)C2)CC1 (stereo not drawn),1.24,i,
CC1Oc2ccccc2N(CC(=O)N(Cc2ccccc2)Cc2ccccn2)C1=O (stereo not drawn),-7.22,-7.22*,KCNQ2 block conf=-15.5%*;KCNQ1 spec=i;CHO Tl ctr=i;KCNQ2 patch conf=+
NNC(=O)CN1C(=O)Nc2ccc(Cl)cc2C1c1ccccc1 (stereo not drawn),2.26,i,
CCOC(=O)N1CCN(C(=O)c2ccc3c(=O)n(CCc4ccccc4)c(=O)[nH]c3c2)CC1,0.44,i,
CCN(CC)C(=O)c1cc2c(=O)c3cc(Cl)ccc3oc2nc1C,-7.42,-7.42*,KCNQ2 block conf=-28.5%*;KCNQ1 spec=i;CHO Tl ctr=i;KCNQ2 patch conf=+
COc1cc(-c2cc(C(=O)N(C)Cc3ccccc3)c3ccccc3n2)cc(OC)c1OC,-7.17,-7.17*,KCNQ2 block conf=-28.0%*;KCNQ1 spec=i;CHO Tl ctr=i;KCNQ2 patch conf=+
Cc1ccc(NC(=O)c2cccnc2C(=O)O)nc1,1.35,i,
CCN(CC)S(=O)(=O)c1ccc(NC(=O)CNC2CCCCC2)cc1,0.08,i,
O=[N+]([O-])c1ccccc1Oc1ccc(Cl)c2cccnc12,0.23,i,
CCN(c1ccccc1)S(=O)(=O)c1ccc(F)c(C(=O)O)c1,1.67,i,
O=C(CC1C(=O)N(c2ccccc2)C(=S)N1c1ccccc1)c1ccc(Br)cc1 (stereo not drawn),-6.36,-6.36*,
CN(C)C(C(=O)Nc1cc(Cl)cc(Cl)c1)c1ccccc1 (stereo not drawn),-8.27,-8.27*,KCNQ2 block conf=-29.0%*;KCNQ1 spec=i;CHO Tl ctr=i;KCNQ2 patch conf=+
CCOC(=O)c1nn(-c2ccccc2C)c(=O)cc1OCC(=O)Nc1cccc(OC)c1,0.18,i,
CCOc1cc(C)cc2oc(=O)cc(-c3ccccc3)c12,.,i,
CCOc1ccc(NC(=O)CN(C)C(=O)c2c(-c3c(F)cccc3Cl)noc2C)cc1OCC,0.44,i,
COc1cc(CNCCO)cc(Cl)c1OCc1ccc(Cl)cc1Cl,-9.76,-9.76*,KCNQ2 block conf=-41.0%*;KCNQ1 spec=-31.0%*;CHO Tl ctr=-31.0%*;KCNQ2 patch conf=i
CC1=CC(C)(C)N(C(=O)CCl)c2cc(C)ccc21,.,i,
Cc1cc(C)c(NC(=O)/C(=C/c2ccccc2)c2ccccc2)c(C)c1,-7.48,-7.48*,KCNQ2 block conf=i;KCNQ1 spec=i;CHO Tl ctr=i
COC(=O)c1ccc(COC(=O)c2ccc(N(C)C)cc2)cc1,.,i,
O=C1c2ccccc2C(O)(c2ccccc2)N1CCc1ccccc1 (stereo not drawn),-8.44,-8.44*,KCNQ2 block conf=-24.0%*;KCNQ1 spec=i;CHO Tl ctr=i;KCNQ2 patch conf=+
SMILES,KCNQ2 enhance,KCNQ2 inh,others
COc1ccc(NC(=O)CCNS(=O)(=O)c2ccc(C)c(C)c2)cc1OC,0.15,i,
Cc1ccccc1Sc1c(C#N)c(-c2ccccc2)nn1C,-10.5,-10.5*,KCNQ2 block conf=-36.0%*;KCNQ1 spec=-35.5%*;CHO Tl ctr=-31.5%*;KCNQ2 patch conf=i
CN(Cc1ccc(F)cc1)C(=O)c1cc(COc2ccc(-n3cncn3)cc2)on1,3.24,i,
Cc1ccc(NC(=O)C2CCN(S(=O)(=O)c3ccc4c(c3)NC(=O)C(C)S4)CC2)cc1Cl (stereo not drawn),1.42,i,
CC(C)(C)c1cccc(OCCCSc2ncccn2)c1,-9.16,-9.16*,KCNQ2 block conf=i;KCNQ1 spec=i;CHO Tl ctr=i
COC1=C(Nc2ccccc2OC)C(=O)c2ccccc2C1=O,.,i,
CCn1c(C(=O)N2CCC(Cc3ccccc3)CC2)cc2sccc21,-7.24,-7.24*,KCNQ2 block conf=i;KCNQ1 spec=i;CHO Tl ctr=i
Cc1ccc(C(=O)NCC(c2ccco2)N2CCc3ccccc3C2)cc1C (stereo not drawn),-8.76,-8.76*,KCNQ2 block conf=-28.5%*;KCNQ1 spec=i;CHO Tl ctr=i
CCOC(=O)N1CCN(S(=O)(=O)/C=C/c2ccccc2)CC1,0.73,i,
C=CCN(c1cccc(C(F)(F)F)c1)S(=O)(=O)c1cccc(C(=O)OCC(=O)NC)c1,1.59,i,
COc1ccc(C(=O)NC2CCCc3c2cnn3-c2cc(F)cc(F)c2)c(OC)c1OC (stereo not drawn),.,i,
COc1ccc(Cl)cc1C(=O)Nc1ccccc1N1CCCCC1,-7.53,-7.53*,KCNQ2 block conf=-31.5%*;KCNQ1 spec=i;CHO Tl ctr=i;KCNQ2 patch conf=i
CCN1CCN(C(=O)CSCc2nc(-c3ccc(OC)c(OC)c3)oc2C)CC1,.,i,
O=C(COc1ccccc1)N(CCc1ccccc1)c1nc(-c2ccc(F)cc2)cs1,.,i,
Clc1cccc(Cl)c1CO/N=C/c1c(-c2ccccc2)nc2n1CCS2,-8.46,-8.46*,KCNQ2 block conf=i;KCNQ1 spec=i;CHO Tl ctr=i
COc1cccc(C2CC(c3cccs3)=NN2C(=O)CSC2=NN3CCCC(=O)N=C3S2)c1OC (stereo not drawn),2.15,i,
O=C(COc1coc(CN2CCc3ccccc3C2)cc1=O)Nc1cccc([N+](=O)[O-])c1,1.3,i,
OCCNCc1cc(Br)ccc1OCc1ccc(Cl)cc1,0.2,i,
O=C(CSc1nnc(-c2ccc(Cl)cc2)n1Cc1ccco1)Nc1ccc2c(c1)OCCO2,0.48,i,
C/C(=C\C(=O)c1ccc(Cl)cc1)Nc1ccc(Br)cc1,-5.95,-5.95*,
Cn1c(=O)n(C)c2cc(NC(=O)CSc3ccccc3)ccc21,1.78,i,
O=C(CN(C1CCCCC1)S(=O)(=O)c1ccc(Cl)cc1)NCc1ccncc1,.,i,
CCOC(=O)c1cnc2c(F)ccc(F)c2c1Sc1ccccc1,-7.57,-7.57*,KCNQ2 block conf=i;KCNQ1 spec=i;CHO Tl ctr=i
Cc1ccc(C)c(COc2coc(CN3CCN(C(=O)c4ccco4)CC3)cc2=O)c1,.,i,
CCC1c2ccc(C)n2CCN1C(=O)Nc1ccccc1C(=O)OC (stereo not drawn),.,i,
SMILES,KCNQ2 enhance,KCNQ2 inh,others
COCc1c(C(=O)N2CCN(c3ccc(C(F)(F)F)cn3)CC2)oc2ccccc12,.,i,
CC(=C/c1ccco1)/C=N/NC(=O)CSc1nnc(SCc2ccc(C)cc2)s1,1.34,i,
O=C(NCCc1ccccc1)c1ccc(NCC2CCCO2)c([N+](=O)[O-])c1 (stereo not drawn),1.47,i,
COc1ccccc1C(=O)Nc1ccccc1N1CCOCC1,.,i,
COc1ccc(CN(C)C(=O)C(Cc2ccccc2)NC(=O)c2ccccc2)c(OC)c1 (stereo not drawn),-6.69,-6.69*,KCNQ2 block conf=-33.0%*;KCNQ1 spec=i;CHO Tl ctr=i;KCNQ2 patch conf=+
COc1ccccc1CNC(=O)COC(=O)C1CCN(c2ccc(C(F)(F)F)cn2)CC1,-6.8,-6.8*,KCNQ2 block conf=i;KCNQ1 spec=i;CHO Tl ctr=i
CCOC(=O)c1c(-c2ccccc2)csc1NC(=O)C(C)NCc1ccco1 (stereo not drawn),-7.2,-7.2*,KCNQ2 block conf=-31.0%*;KCNQ1 spec=i;CHO Tl ctr=i;KCNQ2 patch conf=i
O=C(Cc1ccccc1)Nc1cc(Cl)ccc1Sc1ccccc1,.,i,
Cc1noc(C)c1CSc1nc2sc(C)c(C)c2c(=O)n1-c1ccccc1,.,i,
COc1ccccc1OCC(=O)N/N=C/c1cccc2cccnc12,0.03,i,

# Compound activity: PubChem, Johns Hopkins Ion Channel Center
